Drawing on PubChem BioAssay (NCI), this text covers growth for eight molecules.

What all share (assay): NCI-60 one-dose screen, 48 h (100 = growth as untreated, 0 = no growth, -100 = all killed)
Holding throughout (conditions): 10 µM

The test system of assay [1] is DU-145 prostate.
Assay [2] relates to K-562 leukemia.
In assay [3] the test system is MALME-3M melanoma.
Assay [4] relates to MDA-MB-231 breast.
For assay [5], the system named is RXF 393 renal.
In assay [6] the test system is SF-268 CNS.
Assay [7] has as its system SF-295 CNS.
The subject of assay [8] is SF-539 CNS.
Assay [9] relates to UACC-257 melanoma.
For assay [10], the system named is M14 melanoma.
Assay [11] deals with HCT-15 colon.
Assay [12] has as its system HT29 colon.
The subject of assay [13] is SNB-75 CNS.
The subject of assay [14] is SNB-19 CNS.
In assay [15] the test system is U251 CNS.
In assay [16] the test system is PC-3 prostate.
Assay [17] deals with SK-MEL-5 melanoma.
Assay [18] deals with UACC-62 melanoma.
Assay [19] has as its system LOX IMVI melanoma.
In assay [20] the test system is SK-MEL-28 melanoma.

The panel holds about 83,000 compounds, 20% with a hit somewhere; the sample as a whole holds those more often.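 Note: values are percent growth. 100 is the growth of untreated cells, values between 100 and 0 indicate rising inhibition; between -100 and 0 indicates cell death.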 Values without a mark were called inactive. Activity calls are given as the source filed them. How the source made its calls: active means growth percent below 10; inactive means the rest.

Regarding `N=C(N)c1ccc(-c2ccc(-c3cccs3)s2)nc1`, the growth in assay [1] is 64.4%; in assay [2], -14.9% (active); in assay [3], 57.1%; in assay [4], 8.8% (active); in assay [5] it was 30.8%; in assay [6], 70.1%. In addition, the growth in [7] is 7.11% (active); in assay [8], 84.5%; in [9], 63.2%; in assay [10] it was 75%; in assay [11] it was 12.2%; in assay [12] it was -20.1% (active). Moreover, the growth in assay [13] was 41.3%; in [14], 87.8%; in assay [15], 28%; in [16], 43.7%; in assay [17], 68.6%; in assay [18] it was 86.8%. The growth in assay [19] is 10.5%; in [20] it was 83.7%.

`CCCCCC(CCC)COC(=O)c1ccc(OC)cc1` (stereo not given): the growth is 109% in assay [1]; 105% in assay [2]; 97.4% in [3]; 109% in [4]; 115% in assay [5]; 106% in assay [6]. Also, the growth in [7] was 102%; in assay [8] it was 96.9%; in [9], 90.8%; in assay [10] it was 101%; in assay [11], 99%; in [12], 101%. For the same molecule, the growth in assay [13] was 89.2%; in [14] it was 112%; in assay [15], 96%; in [16] it was 84.1%; in assay [17] it was 104%; in assay [18] it was 104%. Further, the growth in assay [19] was 94.5%; in assay [20], 110%.

With `CCc1ccc(-c2nnc(COc3ccc(-c4nc5ccccc5[nH]4)cc3OC)o2)cc1`, the growth was 48.1% in assay [1]; 33% in [2]; 47.6% in assay [3]; 10.5% in [4]; 68.7% in [5]; 52.8% in assay [6]. Also, the growth in assay [7] was 79.3%; in assay [8], 6.55% (active); in [9], 88.7%; in [10], 56.5%; in [11] it was 52.9%; in assay [12], 61.7%. For the same molecule, the growth was -27.1% (active) in [13]; 84.3% in [14]; 23.3% in [15]; 54.9% in assay [16]; 80.2% in assay [17]; 91% in assay [18]. In addition, the growth in [19] is 24.5%; in assay [20], 93.5%.

In the case of `O=[N+]([O-])c1ccc(-c2nc(Cl)c3c(n2)CCCC3)o1`, the growth in [1] was 31.4%; in [2], 73.2%; in assay [3], 41.4%; in assay [4], 109%; in assay [5] it was 93.8%; in assay [6] it was 88.5%. The growth was 115% in assay [7]; 94.6% in [8]; 82.5% in assay [9]; 71.3% in assay [10]; 15.9% in [11]; 53.5% in [12]. For the same molecule, the growth in assay [13] was 69.9%; in assay [14], 91.1%; in assay [15], 78.6%; in assay [16], 89.4%; in assay [17], 47.3%; in [18] it was 86.9%. Besides, the growth was 21.8% in assay [19] and 98.4% in assay [20].

Consider `NCCNc1ccc2cc(-c3nc4ccccc4[nH]3)c(=O)oc2c1`, for which the growth in assay [1] was 103%; in assay [2], 81.3%; in assay [3], 105%; in assay [4] it was 66%; in assay [5], 108%; in assay [6] it was 92.3%. Besides, the growth was 98.2% in [7]; 94.2% in [8]; 98.6% in [9]; 104% in [10]; 79.4% in assay [11]; 108% in assay [12]. For the same molecule, the growth in [13] was 85.1%; in assay [14], 105%; in assay [15] it was 94.9%; in assay [16] it was 79.7%; in [17] it was 93.5%; in assay [18], 87.4%. Also, the growth is 85% in assay [19] and 93.7% in assay [20].

In the case of `CCCc1c(CC)c(=N)c2ccccc2n1C`, the growth in assay [1] was 62%; in [2] it was -3.78% (active); in assay [3], -88.7% (active); in [4], 43.1%; in [5], 8.09% (active); in assay [6], 79.5%. In addition, the growth in assay [7] is -51.9% (active); in assay [8], 68.1%; in assay [9] it was -64.1% (active); in assay [10], -61.6% (active); in assay [11] it was 10.7%; in assay [12], 4.71% (active). For the same molecule, the growth in assay [13] is 73.4%; in assay [14] it was 95.1%; in assay [15] it was 43.2%; in assay [16], 67.4%; in assay [17] it was 19.2%; in assay [18], -3.76% (active). For the same molecule, the growth was 1.08% (active) in assay [19] and -80.8% (active) in assay [20].

In the case of `NC(N)=NS(=O)(=O)c1ccc(Nc2ccc3nnc(-c4ccncc4)n3n2)cc1`, the growth in assay [1] was 111%; in assay [2] it was 95.3%; in [3], 98.1%; in [4] it was 102%; in assay [5], 106%; in assay [6], 102%. Further, the growth in assay [7] was 116%; in [8], 100%; in assay [9] it was 127%; in assay [10], 105%; in assay [11] it was 100%; in [12] it was 104%. Also, the growth in [13] was 90.4%; in assay [14], 94.3%; in assay [15], 104%; in [16], 107%; in [17], 98.3%; in [18], 97.1%. Moreover, the growth was 97.2% in [19] and 107% in assay [20].

Take `COc1ccc(-c2nnc(COc3ccc(NC(=O)Nc4cccc(C(F)(F)F)c4)cc3F)o2)cc1`: the growth was 71.9% in [1]; 45.3% in assay [2]; 60.5% in assay [3]; 42.5% in [4]; 86.6% in assay [5]; 75.1% in assay [6]. Also, the growth in assay [7] is 64.2%; in [8], 57.6%; in [9], 71.8%; in assay [10] it was 60.8%; in [11], 46.1%; in [12] it was 66.8%. For the same molecule, the growth in assay [13] was 79.6%; in assay [14], 47.7%; in assay [15], 48.1%; in assay [16], 46.5%; in assay [17], 78.8%; in assay [18] it was 17.1%. The growth in [19] is 8.23% (active); in assay [20], 73.4%.
